# From PubChem BioAssay (NCI)
# About 83,000 compounds went through this panel and 20% of them were active in at least one assay; those are over-represented in the sample as a whole.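 Negative percent growth values reflect cell death: -40 means 40% of the cells present at the start died, and -100 means all died.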 The source made the active and inactive calls. The calls were made as follows: active = growth percent below 10; inactive = the rest.
# What was measured:
# Assay in all cases: NCI-60 one-dose screen, 48 h (100 = growth as untreated, 0 = no growth, -100 = all killed)
# Conditions in all cases: 10 µM unless noted
# DU-145 prostate = test system: DU-145 prostate
# K-562 leukemia = test system: K-562 leukemia
# MALME-3M melanoma = test system: MALME-3M melanoma
# MDA-MB-231 breast = test system: MDA-MB-231 breast
# RXF 393 renal = test system: RXF 393 renal
# SF-268 CNS = test system: SF-268 CNS
# SF-295 CNS = test system: SF-295 CNS
# SF-539 CNS = test system: SF-539 CNS
# UACC-257 melanoma = test system: UACC-257 melanoma
# M14 melanoma = test system: M14 melanoma
# HCT-15 colon = test system: HCT-15 colon
# HT29 colon = test system: HT29 colon
# SNB-75 CNS = test system: SNB-75 CNS
# SNB-19 CNS = test system: SNB-19 CNS
# U251 CNS = test system: U251 CNS
# PC-3 prostate = test system: PC-3 prostate
# SK-MEL-5 melanoma = test system: SK-MEL-5 melanoma
# UACC-62 melanoma = test system: UACC-62 melanoma
# LOX IMVI melanoma = test system: LOX IMVI melanoma
# SK-MEL-28 melanoma = test system: SK-MEL-28 melanoma
SMILES,growth (DU-145 prostate),growth (K-562 leukemia),growth (MALME-3M melanoma),growth (MDA-MB-231 breast),growth (RXF 393 renal),growth (SF-268 CNS),growth (SF-295 CNS),growth (SF-539 CNS),growth (UACC-257 melanoma),growth (M14 melanoma),growth (HCT-15 colon),growth (HT29 colon),growth (SNB-75 CNS),growth (SNB-19 CNS),growth (U251 CNS),growth (PC-3 prostate),growth (SK-MEL-5 melanoma),growth (UACC-62 melanoma),growth (LOX IMVI melanoma),growth (SK-MEL-28 melanoma)
CC(C)NC[C@@H](C(=O)N1CCN(c2ncnc3c2[C@H](C)C[C@H]3O)CC1)c1ccc(Cl)cc1,67.8% (inactive),64.7% (inactive),60.1% (inactive),87.6% (inactive),-24.8% (active),57.7% (inactive),19.9% (inactive),2.83% (active),42.8% (inactive),69.9% (inactive),71.2% (inactive),27.4% (inactive),8.53% (active),26.7% (inactive),28.4% (inactive),33% (inactive),72.4% (inactive),44.6% (inactive),66.8% (inactive),55.6% (inactive)
CO[C@H]1C[C@@H]2CC[C@@H](C)[C@@](O)(O2)C(=O)C(=O)N2CCCC[C@H]2C(=O)O[C@H]([C@H](C)C[C@@H]2CC[C@@H](OCCO)[C@H](OC)C2)CC(=O)[C@H](C)/C=C(\C)[C@@H](O)[C@H](OC)C(=O)[C@H](C)C[C@H](C)\C=C/C=C/C=C/1C,50.8% (inactive),42.9% (inactive),36.6% (inactive),63.1% (inactive),5.21% (active),51.6% (inactive),26.3% (inactive),41.8% (inactive),61% (inactive),62.2% (inactive),53.9% (inactive),44.1% (inactive),20.8% (inactive),49.5% (inactive),42.7% (inactive),44.3% (inactive),63.5% (inactive),40.8% (inactive),40.3% (inactive),44% (inactive)
Clc1ccc(C(Cn2ccnc2)OCc2ccsc2Cl)c(Cl)c1 (stereo not given),90.3% (inactive),16% (inactive),65.8% (inactive),70.9% (inactive),27.8% (inactive),67.5% (inactive),37.6% (inactive),72.5% (inactive),59.7% (inactive),41.4% (inactive),42.5% (inactive),30% (inactive),56.4% (inactive),68.4% (inactive),54.7% (inactive),31.1% (inactive),31.2% (inactive),41.9% (inactive),43.7% (inactive),77.2% (inactive)
CN(C)CCn1c(=O)c2c3cc4c(cc3n(CCN(C)C)c2c2ccc(Cl)cc21)OCO4,60.6% (inactive),-17.8% (active),78.7% (inactive),31.6% (inactive),57.9% (inactive),32% (inactive),32.5% (inactive),69.9% (inactive),71.6% (inactive),50.5% (inactive),43.3% (inactive),25.1% (inactive),70.8% (inactive),34.3% (inactive),44.6% (inactive),36.2% (inactive),52.8% (inactive),76.9% (inactive),-88.2% (active),87% (inactive)
Clc1ccc(Nc2nccc(Nc3ccc4[nH]ncc4c3)n2)cc1,49.8% (inactive),-7.92% (active),87.5% (inactive),68.8% (inactive),35.1% (inactive),60.4% (inactive),70.9% (inactive),75.8% (inactive),87.6% (inactive),43.8% (inactive),40.5% (inactive),16.6% (inactive),67.6% (inactive),78.1% (inactive),58.8% (inactive),24.9% (inactive),25.9% (inactive),33.5% (inactive),44.9% (inactive),80% (inactive)
COc1cc(NCCCN)c2ncccc2c1,109% (inactive),89.9% (inactive),109% (inactive),87.5% (inactive),93.6% (inactive),90.7% (inactive),67.8% (inactive),88.4% (inactive),93.7% (inactive),75.9% (inactive),100% (inactive),75.6% (inactive),87.5% (inactive),87.5% (inactive),83.2% (inactive),82.2% (inactive),81.5% (inactive),86.8% (inactive),61.8% (inactive),83.4% (inactive)
COc1cc2c(Nc3ccc(Br)cc3F)ncnc2cc1OCC1CCN(C)CC1,33% (inactive),3.22% (active),-52.3% (active),9.67% (active),-38.2% (active),30.5% (inactive),45.8% (inactive),-58.4% (active),-85.9% (active),-82.5% (active),11.6% (inactive),5.35% (active),-59.8% (active),37.6% (inactive),8.98% (active),39.1% (inactive),-66.3% (active),-45.8% (active),-45.6% (active),-79.7% (active)
CC(C)[C@@H]1CC[C@@H]2[C@@H]1[C@H](OC(=O)/C=C/c1ccccc1)[C@]1(C(C)C)C[C@@H](OC(=O)CO)[C@@]2(C)O1,86% (inactive),78.3% (inactive),80.3% (inactive),77.7% (inactive),23.4% (inactive),56.8% (inactive),92.2% (inactive),97.1% (inactive),84.1% (inactive),95.8% (inactive),78% (inactive),75% (inactive),38.1% (inactive),99% (inactive),74.3% (inactive),30% (inactive),81.2% (inactive),84.3% (inactive),81% (inactive),104% (inactive)
O=C1C=CC2(NN=C(c3ccccc3)N2c2ccccc2)c2cccc(O)c21 (stereo not given),35.7% (inactive),28.6% (inactive),11.6% (inactive),75.6% (inactive),120% (inactive),49.4% (inactive),17.1% (inactive),25.4% (inactive),3.12% (active),8.81% (active),16.8% (inactive),44.3% (inactive),19.9% (inactive),32% (inactive),11.2% (inactive),36% (inactive),-91.5% (active),-50.4% (active),-5.86% (active),38.2% (inactive)
CNC(=O)c1cc(Oc2ccc3nc(NC(=O)Nc4ccc(Cl)c(C(F)(F)F)c4)sc3c2)ccn1,19.2% (inactive),47.2% (inactive),-21.1% (active),4.76% (active),-19.4% (active),21.9% (inactive),-10.9% (active),-2.86% (active),61.4% (inactive),-10.4% (active),23.5% (inactive),3.52% (active),-58.8% (active),33.5% (inactive),-9.69% (active),12.4% (inactive),25.7% (inactive),8.48% (active),1.46% (active),34.7% (inactive)
COC[C@@H](C)n1c(C2CCOCC2)nc2c1C1C=C(OC)C(c3c(C)noc3C)=CC1N=C2 (stereo not given in full),65.5% (inactive),33.6% (inactive),41.2% (inactive),25% (inactive),55.9% (inactive),62.4% (inactive),45.4% (inactive),34.5% (inactive),41.4% (inactive),42.4% (inactive),30.7% (inactive),17.4% (inactive),2.03% (active),46.3% (inactive),69% (inactive),38.2% (inactive),38.7% (inactive),18.5% (inactive),19.6% (inactive),65.4% (inactive)
COc1ccc(-c2cc3c(C)nc(N)nc3n(C3CCC(OCCO)CC3)c2=O)cn1 (stereo not given),7.64% (active),24% (inactive),-34% (active),5.08% (active),-50.9% (active),4.36% (active),-57.7% (active),-62.4% (active),-35.9% (active),0.206% (active),3.45% (active),1.24% (active),-50.6% (active),-7.7% (active),-13.8% (active),5.19% (active),-77.3% (active),-52.5% (active),-55.5% (active),-29.4% (active)
O=C(Nc1cccc(Cl)c1)Nc1ncc(CCNc2ncnc3ccsc23)s1,50.6% (inactive),13.8% (inactive),19% (inactive),41.5% (inactive),-0.457% (active),39.4% (inactive),20% (inactive),24% (inactive),11.5% (inactive),10.3% (inactive),22.9% (inactive),19.7% (inactive),25.6% (inactive),64.9% (inactive),38.4% (inactive),8.62% (active),-52% (active),-24.7% (active),16.4% (inactive),33.5% (inactive)
CO[C@@H](C(=O)N1Cc2[nH]nc(NC(=O)c3ccc(N4CCN(C)CC4)cc3)c2C1)c1ccccc1,17.6% (inactive),6.59% (active),48.6% (inactive),9.92% (active),-36.4% (active),1.17% (active),31.7% (inactive),-4.34% (active),14.2% (inactive),35.8% (inactive),74.2% (inactive),-34.7% (active),-85.5% (active),28.3% (inactive),16% (inactive),26.5% (inactive),-20.5% (active),30.6% (inactive),-89% (active),45.5% (inactive)
